FH mod = Identification of activators of human fumarate hydratase by quantitative high-throughput screening; Fumarate hydratase, mitochondrial (Homo sapiens), P07954; FH coupled MDH/diaphorase resazurin fluorescence, 15 min; Potency, µM (series often up to 79.9 µM), inactives show top-dose activity change, negative = inhibition, usual class: inhibitors; AID 1347055, 2019; hit rate 0.22% among 54,000; further: on the % scale 0 is the no-effect control and ±100 the full control effect; the screen sought activators but most active calls are inhibition curves; nearly all actives have a fitted effect of over 45% in size
Target sequence (P07954 whole entry, looked up): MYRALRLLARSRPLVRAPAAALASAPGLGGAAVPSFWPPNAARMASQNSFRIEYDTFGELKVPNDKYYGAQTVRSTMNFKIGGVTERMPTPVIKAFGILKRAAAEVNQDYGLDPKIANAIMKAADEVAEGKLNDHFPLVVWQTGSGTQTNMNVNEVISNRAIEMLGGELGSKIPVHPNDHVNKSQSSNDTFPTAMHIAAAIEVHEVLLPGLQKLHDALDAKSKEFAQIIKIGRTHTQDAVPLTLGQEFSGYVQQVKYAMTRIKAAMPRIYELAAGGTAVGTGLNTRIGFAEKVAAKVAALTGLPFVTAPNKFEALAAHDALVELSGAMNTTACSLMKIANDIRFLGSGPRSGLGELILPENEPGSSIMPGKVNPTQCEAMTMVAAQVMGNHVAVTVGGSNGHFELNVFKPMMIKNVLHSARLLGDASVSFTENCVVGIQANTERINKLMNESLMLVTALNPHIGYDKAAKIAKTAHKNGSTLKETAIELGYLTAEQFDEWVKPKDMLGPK
NTMT1 inh = blocks human N-terminal methyltransferase 1 activity. Q9BV86. NTMT1 MTase-Glo SAH luminescence, purified enzyme. Potency, µM (highest dose often 114 µM), for the others: at the top dose activity change, negative = inhibition, actives largely listed as inhibitors. hit rate 2.5% among 59,000. AID 1645870;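 further: plate controls were DMSO vehicle for no effect and no enzyme for full effect; nearly all actives have a fitted effect of over 65% in size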
Target sequence (Q9BV86 whole entry, looked up): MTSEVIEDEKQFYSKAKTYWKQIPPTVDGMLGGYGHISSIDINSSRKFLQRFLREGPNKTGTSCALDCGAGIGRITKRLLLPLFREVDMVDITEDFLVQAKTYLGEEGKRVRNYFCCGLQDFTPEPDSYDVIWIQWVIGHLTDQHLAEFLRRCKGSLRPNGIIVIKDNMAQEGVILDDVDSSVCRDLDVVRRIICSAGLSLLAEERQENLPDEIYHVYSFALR
p53null 39C tox = selectivity test: cytotoxicity in p53 null cells, nonpermissive temperature | H1299 p53-null (neo) cells, 39C, ATPlite viability, 24 h | Potency, µM (series often up to 46.1 µM), inactives show at the highest dose activity, negative = cell killing, hits mostly cytotoxic | hit rate 0.97% among 55,000 | AID 904;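 further: 0% = DMSO only and -100% = full killing by 100 µM tamoxifen; nearly all actives have a fitted effect of over 50% in size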
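Following overnight plating at 37C (600 cells/well), H1299-neo or H1299-p53A138V cells are dosed up to 46 uM. Incubation lasts 24 hr at 39C before ATP detection.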
GALC G270D up = galactocerebrosidase G270D activity enhancement, cell-based | 145M-Twi-hGALC-G270D cells (Twitcher mouse brain line with human GALC G270D), HMU-beta-Gal fluorescence, 48 h | P54803 | hit rate 0.1% among 45,000 | AID 1159614 | Potency, µM (series often up to 57.5 µM), most hits filed as activators; further: 0% is about no effect; nearly all actives have a fitted effect of over 65% in size
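Fluorogenic HMU-b-Gal hydrolysis (0.1 mM final, pH 5.2 citrate-phosphate with 1 mg/mL sodium taurocholate; carbonate stop buffer) measures mutant GALC activity after compound treatment of live 145M-Twi Twitcher brain cells stably carrying human GALC-G270D, with wild-type GALC line alongside; activation sought.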
p53null 32C kill = kills p53 null cells at the permissive temperature; H1299-neo p53 null cells, ATP luminescence, 24 h, 32C; Potency, µM (titrated, usually from 46.1 µM), for inactives: at the highest dose activity change, negative = cytotoxicity, usual class: cytotoxic; hit rate 0.62% among 55,000; AID 903;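 further: 0% = DMSO only and -100% = full killing by 100 µM tamoxifen; nearly all actives have a fitted effect of over 55% in size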
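Luminescent ATP readout gave cell viability of p53-null H1299-neo cells after a 24 h compound exposure at the permissive 32C. Titrations ran up to 46 uM, and AC50s were fitted with the standard Hill equation.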
Numbers without * were called inactive; i = inactive; ? = inconclusive; nt = no result given; ! = repeats disagree; [ ] = another dose, or the depositor's remark. This is one part of a sample in which hits are shown more often than they occur. The call rests on the fitted dose curve; in most records, active means well fitted curve in the direction sought with a large enough effect; inconclusive means small, poorly fitted or top-dose-only effect, or another doubt; inactive means no such curve, though single readings can be large; an effect the other way counts as inactive or inconclusive. Potency means the concentration at half of the fitted maximal effect.

SMILES	FH mod	NTMT1 inh	p53null 39C tox	GALC G270D up	p53null 32C kill
CN1CCN(C(=O)c2ccc(Nc3nccc(-c4cccs4)n3)cc2Cl)CC1	-5%	-7%[57.5 µM]	nt	nt	nt
Cc1ccc(C)c(CN2C(=O)c3ccccc3S(=O)c3ccc(C(=O)N4CCC(C)CC4)cc32)c1 (configuration not stated)	-31%	-2%	50%	i	2%
O=C(c1cnc(N2CCOCC2)c2ccccc12)N1CCN(c2ccccc2)CC1	4%	-4%	13µM*	i	-3%
CCCCN(CC)CCNC(=O)c1cc2c(-c3ccc(Cl)cc3)nn(C)c2s1	-12%	?	16µM*	i	?
Cc1cccc(-n2ncc3c(NC4CCCC4)ncnc32)c1	-5%	?	36%	i	13µM*
O=C(Nc1ccc([S+](=O)([O-])Nc2nccs2)cc1)c1ccccn1	nt	9%	nt	nt	nt
COc1ccc(-c2ccc3c(N)c(C(=O)Nc4cccc(C)c4)sc3n2)cc1	3%	7%	?	i	-22%
CCOc1ccccc1NC(=O)Nc1ccc2nc(N3CCN(C)CC3)cc(C)c2c1	?	-18%	18µM*	i	?
CCOc1ccc(CNC(=O)Cn2nc(N3CCN(c4ccccc4)CC3)ccc2=O)cc1	-25%	-8%	11%	i	4%
COc1ccc(C(=O)N2CCN(C(=O)/C=C/c3ccc(Br)cc3)CC2)cc1	nt	10%	nt	nt	nt
COc1ccccc1C(=O)Oc1c(Sc2ccccc2)c(C)nn1C(C)(C)C	-40%	-3%	13µM*	?	?
Cc1nc(-c2cccnc2)sc1C(=O)Nc1ccccc1-c1cn2c(CN3CCOCC3)csc2n1	3%	14%	nt	nt	nt
Cc1ccc(-c2ccc(=O)n(CC(=O)NCCCc3ccccc3)n2)cc1	nt	7%	nt	nt	nt
COC(=O)NCC(c1cccnc1)N1CCN(c2ccccc2)CC1 (configuration not stated)	nt	nt	-1%	nt	-2%
CC1=C2C(=O)O[C@@H](c3ccoc3)[C@]2(C)CCC1	6%	19%[57.5 µM]	nt	nt	nt
Cc1ccc(C)c(Nc2nn3c(=O)c4cc5c(cc4nc3s2)OCO5)c1	-12%	-2%	-16%	i	-9%
Cc1ccc(CN2C(=O)C(=O)c3cc(Br)cc(C)c32)cc1	-17%	-3%	11µM*	i	?
COc1nccc(-c2nc(Nc3ccc(F)c(F)c3)c3ccccc3n2)c1OC	nt	2%	nt	nt	nt
COC(=O)c1cc(C)nc2c1c(=O)nc(SCc1cc(C)ccc1C)n2C1CC1	-23%	-14%	-5%	i	3%
COc1ccc(-c2ccc3c(N)c(C(=O)Nc4cc(F)ccc4C)sc3n2)cc1	-6%	-2%	3%	16µM*	-9%
Cc1c(C(=O)Nc2ccc(C(=O)O)cc2)nnn1-c1ccccc1	-3%	0%	?	i	13µM*
COc1ncc(Nc2ncc(C(C)N3CCN(S(C)(=O)=O)CC3)cc2-c2nc(C)nc(N)n2)cc1F (configuration not stated)	nt	-21%	nt	nt	nt
Cn1cc(-c2cnn3c(N)c(Br)c([C@@H]4CCCNC4)nc23)cn1	0%	35µM*!	nt	nt	nt
CC(C)(C)OC(=O)N[C@@H](Cc1ccc(O[S+](=O)([O-])c2cccc3cnccc23)cc1)C(=O)Nc1ccc(-c2ccccc2)cc1	nt	14%	nt	nt	nt
COc1c/c(=C2\C=c3ccccc3=N2)[nH]/c1=C\c1[nH]c(C)cc1C	0%	?	nt	nt	nt
SMILES	FH mod	NTMT1 inh	p53null 39C tox	GALC G270D up	p53null 32C kill
CC(=O)Nc1ccc(NC(=O)CCc2c(C)nc3c(c(C)nn3-c3ccc(C)cc3)c2C)cc1	-11%	-13%	6.3µM*	i	-1%
O=C(NCCc1ccccc1)C(=O)NCC(c1cccnc1)N1CCN(c2ccc(F)cc2)CC1 (configuration not stated)	-2%	-4%	11µM*	i	-4%
CCOC(=O)c1nnn(-c2ccc(OC)cc2)c1N	nt	nt	-12%	nt	-8%
O=C(CNC(=O)C1CCCCC1)OC(C(=O)c1ccccc1)c1ccccc1 (configuration not stated)	nt	89µM*	nt	nt	nt
O=C(Nc1ccc(N2CCN(c3ccc(F)cc3)CC2)c(C(=O)O)c1)c1cccs1	-12%	89µM*	9%	i	3%
CN(C)c1cnc2c(O)cccc2c1	nt	3%	nt	nt	nt
COc1ccc(-c2oc3c(CC=C(C)C)c(OC4O[C@H](CO)[C@@H](O)[C@H](O)[C@H]4O)cc(O)c3c(=O)c2OC2O[C@@H](C)[C@H](O)[C@@H](O)[C@H]2O)cc1 (some centres not stated)	nt	0%	nt	nt	nt
Cc1nc(NC(=O)N2CCCC2C(N)=O)sc1-c1ccnc(C(C)(C)C(F)(F)F)c1 (configuration not stated)	5%	45µM*	nt	nt	nt
Cc1nn(C(C)C(=O)NC2CCCCC2)c(=O)c2c1sc1ccccc12 (configuration not stated)	3%	1%	13µM*	i	-26%
CCc1ccc(-c2nc(CSCC(=O)NCc3ccc(C)cc3)c(C)o2)cc1	-29%	0%	27%	i	-7%
O=C(CCC1CCCC1)Nc1ccc(OCC(=O)N2CCOCC2)cc1	nt	nt	?	nt	14µM*
O=S(=O)(c1ccccc1)c1nc(-c2cccs2)oc1N1CCCCC1	-9%	-5%	-9%	i	-1%
COc1cccc(/C=C/c2nc(C#N)c(N(C)Cc3ccccc3)o2)c1	-14%	16%	7%	25µM*	7%
CCC(=O)Oc1ccc(/C=C(\C#N)c2nc3ccccc3[nH]2)cc1OC	-7%	25µM*	?	i	-13%
O=c1oc2cc(O)ccc2cc1-c1nnc(Nc2ccccc2F)s1	-1%	50µM*	?	i	?
C=C1CC[C@@H]2C(C)(C)CCC[C@@]2(C)[C@@H]1CC/C(=C/C(=O)OC)COC(C)=O	0%[53.3 µM]	9%[29.8 µM]	nt	nt	nt
O=C(O)c1ccc(NC(=O)c2cc3ccccc3o2)cc1	-21%	-10%	?	i	13µM*
Cc1nnc2c(N3CCN(c4ccc(F)cc4)CC3)nc3ccc(C(=O)c4ccccc4)cc3n12	-19%	10%	23%	i	11%
Nc1ccc2oc(-c3ccc4nc[nH]c4c3)nc2c1	nt	nt	13µM*	nt	7.9µM*
CC(C)(C)OC(=O)N1CCN(c2ccc(OCc3ccc(-c4ccc(C#N)cc4)o3)cc2)CC1	nt	-24%	nt	nt	nt
CCOc1ccc(NC(=O)c2ccccc2O)cc1	nt	nt	7.9µM*	nt	7.1µM*
CCCCCCCCCCCCCCCC(=O)O	0%[53.3 µM]	6%[57.5 µM]	nt	i	nt
CSc1ccc(CCNC(=O)C(C)n2nc(C)c3sc4ccccc4c3c2=O)cc1 (configuration not stated)	3%	22%	13µM*	i	?

Screening results from PubChem BioAssay.
